# Experimental data as given in PubChem BioAssay (Tox21).
# “And” between values parts separate entries of the source, which are not always exact repeats. Identical values can stand only once. Unmarked numbers belong to inactive results. Records with an inconclusive call do not appear. A call without a number means that no potency is given here. The source made the active and inactive calls. Unless noted, the call rests on the fitted dose curve; in most records, active means well fitted curve in the direction sought with a large enough effect in the repeat runs; inconclusive means weak or mixed curves; inactive means no such curve, though single readings can be large; an effect the other way counts as inactive or inconclusive.
# Assays:
# [1] = qHTS assay to identify small molecule antagonists of the glucocorticoid receptor (GR) signaling pathway - cell viability counter screen (AID 720693); further: nearly all actives have a fitted effect of over 55% in size
# [2] = qHTS assay for identifying genotoxic compounds that show differential cytotoxicity against isogenic chicken DT40 cell lines with known DNA damage response pathways - wild type cell line (AID 743012); further: nearly all actives have a fitted effect of over 60% in size; further: potency means the concentration at half of the fitted maximal effect
# Outline: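 Parental DNA repair-proficient DT40 cells, 300 per well, were pre-incubated ~0.5 h at 37 C/5% CO2, pin-dosed with compounds in DMSO, then incubated 40 h. Viability was read as CellTiter-Glo luminescence after 30 min at room temperature.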
# [3] = qHTS assay for identifying genotoxic compounds that show differential cytotoxicity against isogenic chicken DT40 cell lines with known DNA damage response pathways - Rev3 mutant cell line (AID 743014); further: nearly all actives have a fitted effect of over 55% in size; further: potency means the concentration at half of the fitted maximal effect
# [4] = qHTS assay for identifying genotoxic compounds that show differential cytotoxicity against isogenic chicken DT40 cell lines with known DNA damage response pathways - Rad54/Ku70 mutant cell line (AID 743015); further: nearly all actives have a fitted effect of over 60% in size; further: potency means the concentration at half of the fitted maximal effect
# [5] = qHTS assay to identify small molecule antagonists of the androgen receptor (AR) signaling pathway using the MDA cell line - cell viability counter screen (AID 743041; further: nearly all actives have a fitted effect of over 45% in size)
# Outline: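 R1881-driven MDA-kb2 AR-luc cells, 3,000/well, were dosed with library compounds for 16 h; cell health came from CellTiter-Fluor fluorescence in the reporter wells.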
# [6] = qHTS assay to identify small molecule antagonists of the thyroid receptor (TR) signaling pathway - cell viability counter screen (AID 743064); further: nearly all actives have a fitted effect of over 50% in size; further: potency means the concentration at half of the fitted maximal effect
# Outline: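 Counter screen for cytotoxicity: compound plus T3 (1 nM final) on GH3.TRE-Luc cells, 23.5 h at 37 °C, then fluorescence viability readout with CellTiter-Fluor.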
# [7] = qHTS assay to identify small molecule antagonists of the thyroid receptor (TR) signaling pathway (AID 743065); further: nearly all actives have a fitted effect of over 55% in size; further: potency means the concentration at half of the fitted maximal effect
# Outline: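 Antagonism measured as loss of luciferase signal in GH3 cells stably carrying a TRE-luciferase reporter, co-treated with compound and T3 (1 nM final) for 23.5 h at 37 C. Viability was read in the same well by CellTiter-Fluor.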
# [8] = system: thyroid hormone receptor (rat, GH3 cells); experiment: qHTS assay to identify small molecule agonists of the thyroid receptor (TR) signaling pathway (AID 743066; calls by dose curve)
# [9] = qHTS assay to identify small molecule antagonists of the estrogen receptor alpha (ER-alpha) signaling pathway - cell viability counter screen (AID 743074; calls by dose curve;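 further: HEK293 cells carrying ER-alpha-UAS-bla reporter stimulated with 17beta-estradiol; nearly all actives have a fitted effect of over 45% in size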; further: potency means the concentration at half of the fitted maximal effect)
# [10] = qHTS assay to identify small molecule antagonists of the estrogen receptor alpha (ER-alpha) signaling pathway using the BG1 cell line - cell viability counter screen (AID 743081);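 further: compound given together with 17beta-estradiol as the ER stimulus; series mostly up to about 70 µM; nearly all actives have a fitted effect of over 45% in size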
# Aromatase (Homo sapiens) = Aromatase (Homo sapiens) (UniProt P11511); experiment: qHTS assay to identify aromatase inhibitors (AID 743083); further: nearly all actives have a fitted effect of over 55% in size; further: potency means the concentration at half of the fitted maximal effect
# [11] = qHTS assay to identify aromatase inhibitors - cell viability counter screen (AID 743084); further: potency means the concentration at half of the fitted maximal effect
# [12] = target: Estrogen receptor (Homo sapiens) (UniProt P03372); experiment: qHTS assay to identify small molecule antagonists of the estrogen receptor alpha (ER-alpha) signaling pathway (AID 743069; active means well fitted curve in the direction sought with a large enough effect in the signal ratio in the repeat runs, not every such curve was filed as active; the % refers to the signal ratio)
# Outline: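 Compound effects are measured against 17beta-estradiol stimulation in HEK293 cells with a UAS-controlled beta-lactamase reporter for ER-alpha. Exposure lasts 18 hr at 37C; LiveBLAzer B/G FRET substrate follows for 2 hr at room temperature.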
# [13] = target: Estrogen receptor (Homo sapiens) (UniProt P03372); experiment: qHTS assay to identify small molecule agonists of the estrogen receptor alpha (ER-alpha) signaling pathway (AID 743075; calls by dose curve)
# [14] = target: Estrogen receptor (Homo sapiens) (UniProt P03372); experiment: qHTS assay to identify small molecule agonists of the estrogen receptor alpha (ER-alpha) signaling pathway using the BG1 cell line (AID 743079); further: nearly all actives have a fitted effect of over 20% in size; further: potency means the concentration at half of the fitted maximal effect
# [15] = qHTS assay to identify small molecule antagonists of the estrogen receptor alpha (ER-alpha) signaling pathway using the BG1 cell line (AID 743080; calls by dose curve;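 further: BG1 cells stimulated with 17beta-estradiol alongside compound; nearly all actives have a fitted effect of over 25% in size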; further: potency means the concentration at half of the fitted maximal effect)
# Outline: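 BG1Luc4E2, endogenous ER-alpha, 4xERE-luc; 5 d charcoal-stripped FBS, phenol red free; 24 h plating; cpd + 17beta-estradiol 21.5 h, 37 C/5% CO2; CellTiter-Fluor viability 30 min, then ONE-Glo luciferase 30 min RT.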
# [16] = qHTS assay to identify small molecule antagonists of the androgen receptor (AR) signaling pathway - cell viability counter screen (AID 743033; further: nearly all actives have a fitted effect of over 45% in size)
# [17] = target: Androgen receptor (Homo sapiens) (UniProt P10275); experiment: qHTS assay to identify small molecule agonists of the androgen receptor (AR) signaling pathway using the MDA cell line (AID 743040; further: nearly all actives have a fitted effect of over 20% in size)
# Outline: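 After a 5 h incubation at 37C and 0% CO2, MDA-kb2 reporter cells were dosed with compounds in DMSO and kept 16 h under the same conditions. Luciferase activity was then read as luminescence with ONE-Glo.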
# [18] = target: Androgen receptor (Homo sapiens) (UniProt P10275); experiment: qHTS assay to identify small molecule antagonists of the androgen receptor (AR) signaling pathway using the MDA cell line (AID 743042; further: nearly all actives have a fitted effect of over 55% in size)
# Outline: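 Antagonist mode: compounds plus R1881 agonist added to MDA-kb2 AR-luc cells, incubated 16 h at 37C. Luciferase reporter luminescence quantified, with multiplexed CellTiter-Fluor readout for cell viability.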
# Chain of Estrogen receptor (Homo sapiens) (P03372 whole entry, looked up): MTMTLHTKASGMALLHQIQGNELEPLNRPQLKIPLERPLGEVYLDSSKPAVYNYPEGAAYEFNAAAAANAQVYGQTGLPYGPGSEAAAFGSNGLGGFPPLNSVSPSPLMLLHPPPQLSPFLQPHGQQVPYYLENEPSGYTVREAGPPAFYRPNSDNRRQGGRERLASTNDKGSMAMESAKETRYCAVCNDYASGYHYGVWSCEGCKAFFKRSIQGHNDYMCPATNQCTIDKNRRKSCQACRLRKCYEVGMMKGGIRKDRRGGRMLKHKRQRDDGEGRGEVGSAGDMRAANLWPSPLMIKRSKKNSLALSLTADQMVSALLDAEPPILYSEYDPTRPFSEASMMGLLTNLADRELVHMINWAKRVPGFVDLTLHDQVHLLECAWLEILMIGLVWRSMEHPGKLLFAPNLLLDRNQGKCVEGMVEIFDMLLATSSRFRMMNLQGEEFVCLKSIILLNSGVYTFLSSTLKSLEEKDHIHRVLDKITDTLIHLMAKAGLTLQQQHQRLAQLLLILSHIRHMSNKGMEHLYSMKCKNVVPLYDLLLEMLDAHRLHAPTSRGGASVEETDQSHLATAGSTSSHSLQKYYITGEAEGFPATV
# Chain of Aromatase (Homo sapiens) (P11511 whole entry, looked up): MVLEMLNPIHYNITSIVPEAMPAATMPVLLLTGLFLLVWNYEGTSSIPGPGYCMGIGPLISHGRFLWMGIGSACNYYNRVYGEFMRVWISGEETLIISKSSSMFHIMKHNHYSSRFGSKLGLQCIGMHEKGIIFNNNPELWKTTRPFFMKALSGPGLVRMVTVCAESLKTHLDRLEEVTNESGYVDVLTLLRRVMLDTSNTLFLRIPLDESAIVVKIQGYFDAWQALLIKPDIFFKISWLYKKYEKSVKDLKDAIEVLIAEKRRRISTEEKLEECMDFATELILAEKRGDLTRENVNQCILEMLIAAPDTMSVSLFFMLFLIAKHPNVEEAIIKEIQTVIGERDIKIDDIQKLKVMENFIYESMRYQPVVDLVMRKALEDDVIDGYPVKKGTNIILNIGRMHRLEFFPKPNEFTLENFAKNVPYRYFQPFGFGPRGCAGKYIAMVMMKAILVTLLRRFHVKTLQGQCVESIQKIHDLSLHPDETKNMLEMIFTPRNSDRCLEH
# Chain of Androgen receptor (Homo sapiens) (P10275 whole entry, looked up): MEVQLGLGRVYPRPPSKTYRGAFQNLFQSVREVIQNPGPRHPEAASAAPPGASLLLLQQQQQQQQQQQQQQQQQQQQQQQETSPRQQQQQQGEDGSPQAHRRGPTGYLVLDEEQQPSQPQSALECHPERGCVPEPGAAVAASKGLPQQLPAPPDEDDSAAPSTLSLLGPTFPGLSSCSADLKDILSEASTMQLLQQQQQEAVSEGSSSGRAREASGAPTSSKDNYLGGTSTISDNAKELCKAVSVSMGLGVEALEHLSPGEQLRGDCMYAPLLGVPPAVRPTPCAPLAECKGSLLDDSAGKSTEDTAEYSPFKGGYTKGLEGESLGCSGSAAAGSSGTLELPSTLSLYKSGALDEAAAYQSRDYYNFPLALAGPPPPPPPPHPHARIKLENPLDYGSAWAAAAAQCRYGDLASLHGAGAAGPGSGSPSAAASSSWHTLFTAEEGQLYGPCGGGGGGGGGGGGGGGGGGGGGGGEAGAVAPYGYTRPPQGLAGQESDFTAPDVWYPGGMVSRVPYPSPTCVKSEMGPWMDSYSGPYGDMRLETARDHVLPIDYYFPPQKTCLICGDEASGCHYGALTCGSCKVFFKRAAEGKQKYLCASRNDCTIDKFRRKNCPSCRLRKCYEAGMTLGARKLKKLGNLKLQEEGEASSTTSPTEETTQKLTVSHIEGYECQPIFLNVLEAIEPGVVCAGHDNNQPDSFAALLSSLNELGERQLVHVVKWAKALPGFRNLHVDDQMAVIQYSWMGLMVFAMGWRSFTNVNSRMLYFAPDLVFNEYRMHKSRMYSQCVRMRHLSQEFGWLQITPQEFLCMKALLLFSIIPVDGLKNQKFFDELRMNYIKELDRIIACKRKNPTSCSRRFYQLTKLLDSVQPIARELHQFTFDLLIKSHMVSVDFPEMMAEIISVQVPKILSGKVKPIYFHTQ
SMILES,Potency [1],Potency [2],Potency [3],Potency [4],Potency [5],Potency [6],Potency [7],Potency [8],Potency [9],Potency [10],Potency (Aromatase (Homo sapiens)),Potency [11],Potency [12],Potency [13],Potency [14],Potency [15],Potency [16],Potency [17],Potency [18]
CC(=O)OCC1=C(C(=O)O)N2C(=O)[C@@H](NC(=O)CSc3ccncc3)[C@H]2SC1,inactive,inactive,inactive,inactive,inactive,inactive,inactive,inactive,inactive,inactive,inactive,inactive,,,,,,,
N[C@@H](Cc1cc(I)c(O)c(I)c1)C(=O)O,inactive,inactive,inactive,inactive,inactive,inactive,inactive,inactive,,,inactive,inactive,inactive,inactive,inactive,inactive,,,
Cc1cc(CCC(=O)OCCOCCOCCOC(=O)CCc2cc(C)c(O)c(C(C)(C)C)c2)cc(C(C)(C)C)c1O,inactive,26.6 µM (active),26.6 µM (active),23.7 µM (active),inactive,inactive,,inactive,inactive,inactive,inactive,inactive,,,,,,,
CC(=O)OCC(=O)[C@@]1(OC(C)=O)[C@@H](C)C[C@H]2[C@@H]3C[C@H](F)C4=CC(=O)C=C[C@]4(C)[C@@]3(F)[C@@H](O)C[C@@]21C,inactive,26.6 µM (active),11.9 µM (active),,inactive,inactive,inactive,inactive,inactive,inactive,inactive,,,,,,inactive,,
CC[C@H]1OC(=O)[C@H](C)[C@@H](O[C@H]2C[C@@](C)(OC)[C@@H](O)[C@H](C)O2)[C@H](C)[C@@H](O[C@@H]2O[C@H](C)C[C@H](N(C)C)[C@H]2O)[C@](C)(O)C[C@@H](C)CN(C)[C@H](C)[C@@H](O)[C@]1(C)O,inactive,3.76 µM (active) and 2.87 µM (active),2.11 µM (active) and 1.81 µM (active),3.76 µM (active) and 2.56 µM (active),inactive,,29.8 µM (active) and 36.1 µM (active),inactive,inactive,inactive,inactive,inactive,inactive,inactive,inactive,inactive,,,
Cc1cc([N+](=O)[O-])ccc1N,inactive,inactive,inactive,inactive,inactive,inactive,inactive,inactive,,inactive,,53.8 µM (active),inactive,inactive,,inactive,,,
OCC(CO)n1cnc(-c2ccc(F)cc2)c1-c1ccnc(Oc2ccccc2)n1,inactive,68.5 µM (active),68.5 µM (active),68.5 µM (active),inactive,inactive,inactive,inactive,inactive,inactive,inactive,inactive,,inactive,inactive,inactive,,,
COc1ccc(C(=O)NCc2ccc(OCCN(C)C)cc2)cc1OC,inactive,inactive,inactive,inactive,inactive,,inactive,inactive,inactive,inactive,inactive,inactive,inactive,inactive,inactive,,,,
CC1=CC[C@@]23C[C@@H]1C(C)(C)[C@@H]2CC[C@H]3C,inactive,inactive,inactive,,inactive,inactive,inactive,inactive,inactive,inactive,inactive,inactive,,,,,inactive,,
Cc1ccc2nc(N)[nH]c(=O)c2c1Sc1ccncc1,inactive,1.88 µM (active),0.944 µM (active),0.596 µM (active),inactive,,8.41 µM (active),inactive,3.01 µM (active),inactive,9.44 µM (active),inactive,,,,,,,
CSSc1ccoc1C,inactive,19.2 µM (active),34.2 µM (active),19.2 µM (active),inactive,inactive,inactive,inactive,inactive,inactive,inactive,inactive,,,,,,,
CN1CCCN(C(c2ccccc2)c2ccc(Cl)cc2)CC1 (stereo not drawn),inactive,9.44 µM (active),11.9 µM (active),18.8 µM (active),inactive,,10.6 µM (active),inactive,,,inactive,21.1 µM (active),inactive,inactive,inactive,inactive,,inactive,inactive
CCN(CC)CCOc1ccccc1C(=O)CCc1ccccc1,inactive,11.9 µM (active),26.6 µM (active),26.6 µM (active),inactive,,26.6 µM (active),inactive,inactive,inactive,inactive,inactive,inactive,inactive,inactive,inactive,,,
O=[N+]([O-])C1(Br)COCOC1,inactive,12.2 µM (active),21.7 µM (active),21.7 µM (active),inactive,17.2 µM (active),15.4 µM (active),,inactive,inactive,30.6 µM (active),43.3 µM (active),,inactive,inactive,96.9 µM (active),,,
COc1ccc(C2C(=O)c3ccccc3C2=O)cc1,inactive,inactive,inactive,inactive,inactive,,inactive,inactive,inactive,inactive,inactive,inactive,inactive,inactive,23.7 µM (active),inactive,,,
CCCCCCCCCCCCCCCC(=O)OCC,inactive,inactive,inactive,inactive,inactive,inactive,inactive,inactive,inactive,inactive,inactive,inactive,inactive,inactive,inactive,inactive,,,
CC(O)Cn1cnc2c1c(=O)n(C)c(=O)n2C (stereo not drawn),inactive,inactive,inactive,inactive,inactive,,inactive,inactive,,inactive,inactive,inactive,,,,,,,
CC12CC3CC(C)(C1)CC(N)(C3)C2,inactive,26.6 µM (active),29.8 µM (active),29.8 µM (active),,29.8 µM (active),29.8 µM (active),,,inactive,inactive,inactive,inactive,inactive,inactive,inactive,,,
